Source: PubChem BioAssay AID1159583 (ICCB-Longwood Screening Facility, Harvard Medical School, 2016)
Values joined by “and” are separate entries in the source; they are usually repeats but may differ in a detail not shown here. Equal values may be shown once. Among all 300,000 compounds or so, about 310 (0.1%) were called active. No stated cut-off is given here; in the data, active means fluorescence inhibition mostly above about 23% (no sharp cut-off); inactive means mostly below about 17%. For the sample, actives were picked, then their nearest neighbours and some compounds at random.

experiment: hypoxia reporter signal reduction in M. tuberculosis – fluorescence, absorbance growth readout, primary screen (AID 1159583); settings: M. tuberculosis hypoxia-regulated fluorescent reporter, stronger effect = higher value, concentration not given here; growth inhibition: measured here: M. tuberculosis growth (absorbance)

Row | Compound | fluorescence inhibition | growth inhibition
1 | COCc1c(Br)c(C)nc(OCC(=O)NN=Cc2ccc(C)o2)c1C#N | 18.1% (inactive) | 8.53%
2 | COc1ccc(N(CC(=O)NN=C(C)c2cccs2)S(=O)(=O)c2ccccc2)cc1Cl | -6% (inactive) | -2.78%
3 | CC(=NNC(=O)c1cc(-c2cccc([N+](=O)[O-])c2)n[nH]1)c1ccc(F)cc1 | 14.8% (inactive) | -5.45%
4 | O=C1N=C(N2CCOCC2)S/C1=C\C=C/c1ccccc1 | 16.7% (inactive) | 6.03%
5 | CCOC(=O)C1C2COc3ccccc3C2N2C(=O)N(c3cccc(F)c3)C(=O)[C@@]12C (stereo partly specified) | -2.44% (inactive) | 3.57%
6 | COc1cccc(C(=O)NN=C(c2ccccc2)c2ccccn2)c1 | 5% (inactive) | 11%
7 | CC(=NNc1nc(C)cc(-c2ccccc2)n1)c1ccc(C)o1 | 5.64% (inactive) | 13.1%
8 | COC(=O)c1ccc(C=NN2C(C)CCCC2C)cc1 (stereo unspecified) | 12.1% (inactive) | 0.227%
9 | CC(=NNC(=O)c1cc(-c2ccc(Cl)s2)[nH]n1)c1ccco1 | 0.382% (inactive) | 4.98%
10 | O=C1NC(Cc2ccccc2)C(=O)N2C1C[C@]1(Br)c3ccccc3N(S(=O)(=O)c3ccccc3)C21 (stereo partly specified) | 4.31% (inactive) and 12.8% (inactive) | 6.26% and 10.9%
11 | O=C(Cc1n[nH]c(=O)[nH]c1=O)NN=CCCc1ccccc1 | 11.1% (inactive) | 4.96%
12 | [O-]C1=N[N+](=Cc2ccc(Cl)cc2)CC1 | 9.03% (inactive) | 2.77%
13 | O=C(NC1CCCCC1)C1CC=CC2CCN(C3CCCCC3)C(=O)C21 (stereo unspecified) | 8% (inactive) | 14.6%
14 | CC(=O)OCC1OC(CC=NOCC(O)C2OC3OC(C)(C)OC3C2O)C=CC1OC(C)=O (stereo unspecified) | 9.33% (inactive) | 7.61%
15 | COc1ccc2c(Cl)c(C(=O)NN=Cc3c(C)[nH]c4ccccc34)sc2c1 | 12.9% (inactive) | -1.23%
16 | COc1cccc(C=NNC(=O)CSCC(=O)Nc2ccccc2)c1O | 0.94% (inactive) | 11.7%
17 | C=CCNC(=S)NN=Cc1ccc(-c2cc(Cl)ccc2Cl)o1 | 6.01% (inactive) | 7.37%
18 | CCOC(=O)C1=C(N)n2c(sc(=Cc3ccco3)c2=O)=C(C(=O)OC)C1c1ccco1 (stereo unspecified) | -1.95% (inactive) | -7.35%
19 | Cc1ccccc1C1=N/C(=C/c2cccnc2)C(=O)O1 | -4.88% (inactive) | 6.23%
20 | CCN1C(=O)C2C(c3ccc(-c4cccc(Cl)c4)cc3)N[C@@](C)(C(=O)OC)C2C1=O (stereo partly specified) | 8.93% (inactive) | 17.5%
21 | CC1(C)CC(=O)CC(=NNC(=O)C2CC2c2ccccc2)C1 (stereo unspecified) | -1.34% (inactive) | 15.1%
22 | CC(Oc1ccccc1[N+](=O)[O-])C(=O)NN=Cc1ccoc1 (stereo unspecified) | -0.473% (inactive) | 0.98%
23 | COc1ccc(C2CC(=O)C=C(c3ccc(Cl)cc3C)C2)cc1 (stereo unspecified) | 14.8% (inactive) | 2.62%
